Inconclusive results are not listed. The source made the active and inactive calls. Calls come from the whole dose curve; as a rule, active = well fitted cell-killing curve with a large enough effect; inconclusive = small, poorly fitted or top-dose-only effect, or effect the other way; inactive = flat fitted curve, though single readings scatter.
How the values were obtained:
Assay in all cases: Primary qHTS to identify gynecologic anti-cancer compounds using libraries of approved drugs and bioactive compounds (AID 1345084); note: nearly all actives have a fitted effect of over 55% in size
C33A = details: Gynecologic cancer cell panel viability, ATPlite luminescence, 48 h; series mostly up to 57.5 µM
In short: (§1)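 In this quantitative HTS, cell killing is estimated from loss of ATP-dependent luciferase light. Cells see five compound concentrations over a 48 h exposure.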

CAOV3 = details: Gynecologic cancer cell panel viability, ATPlite luminescence, 48 h; series mostly up to 57.5 µM
In short: as §1

CASKI = details: Gynecologic cancer cell panel viability, ATPlite luminescence, 48 h; series mostly up to 57.5 µM
In short: as §1

Es-2 = details: Gynecologic cancer cell panel viability, ATPlite luminescence, 48 h; series mostly up to 57.5 µM
In short: as §1

HeLa = details: Gynecologic cancer cell panel viability, ATPlite luminescence, 48 h; series mostly up to 57.5 µM
In short: as §1

Hek293T = details: Gynecologic cancer cell panel viability, ATPlite luminescence, 48 h, control line for the selectivity index; series mostly up to 57.5 µM
In short: as §1

Measured: Potency

C/C=C(\C)C(=O)O[C@H]1[C@@H](O[C@]2(COC(=O)CC(C)C)O[C@H](COC(=O)C(C)CC)[C@@H](OC(C)=O)[C@@H]2O)O[C@H](COC(C)=O)[C@@H](O)[C@@H]1O (stereo not given in full)
inactive: all assays above

COC(=O)[C@H](O)[C@H]1C(C)(C)[C@H](OC(=O)C(C)C)[C@@]2(O)C(=O)[C@]1(C)C1CC[C@]3(C)C(CC(=O)O[C@H]3c3ccoc3)[C@]13O[C@@H]32 (stereo not given in full)
inactive: all assays above

O=C(O)/C=C/c1cc2c(cc1O[C@@H]1O[C@H](CO)[C@@H](O)[C@H](O)[C@H]1O)OCO2
inactive: all assays above

C/C(=C\C=C\C(C)C1CCC2(C)C3CCC4C(C)(C)C(=O)CCC45CC35CCC12C)C(=O)O (stereo not given)
inactive: all assays above

C=C1CC2C(C)(CCC(=O)O)C(C(C)(C)O)CCC2(C)C2C(=O)OC(C)(C(=O)OC)C(=O)C12C (stereo not given)
inactive: all assays above

CC1(O)CC(O)C2(O)C=COC(O[C@@H]3O[C@H](CO)[C@@H](O)[C@H](O)[C@H]3O)C12 (stereo not given in full)
inactive: all assays above

COc1c2c(cc3c1-c1c(cc4c(c1OC)OCO4)CC(C)C(C)C3)OCO2 (stereo not given)
inactive: all assays above

N#C[C@@H]1C[C@H](F)CN1C(=O)CNC1[C@H]2CN(C(=O)c3ccc(F)cc3)C[C@@H]12 (stereo not given in full)
inactive: all assays above

Cc1cc(C(N)=O)ccc1-n1c(CCC(=O)O)ccc1-c1ccc(-n2ccnc2)cc1
inactive: all assays above

CCc1cc(CN2CC(C(=O)O)C2)sc1-c1noc(-c2ccc(Oc3ccccc3)cc2)n1
inactive: all assays above

CC(=O)O[C@H]1C[C@@](O)(C(C)C)C2[C@@H](OC(=O)c3ccc(O)cc3)C[C@@]3(C)O[C@H]3C[C@]21C (stereo not given in full)
inactive: all assays above

C[C@@H]1O[C@@H](OC[C@H]2O[C@@H](Oc3cc(O)cc4c3C(=O)C(O)(Cc3ccc(O)cc3)O4)[C@H](O)[C@@H](O)[C@@H]2O)[C@H](O)[C@H](O)[C@H]1O (stereo not given in full)
inactive: all assays above

CC12CCC(OC3OC(CO)C(O)C(OC4OC(CO)C(O)C(O)C4O)C3O)CC1=CCC1C2CCC2(C)/C(=C3/COC(=O)C3)CCC12O (stereo not given)
inactive: all assays above

CC(C)(C)NC(=O)[C@@H](c1cccnc1)N(C(=O)c1ccco1)c1ccc(C(C)(C)C)cc1
inactive: all assays above

COc1cc(Br)c(S(=O)(=O)Nc2ccc(C(F)(F)F)c(O[C@@H]3CCN(C)C3)c2)cc1OC
inactive: all assays above

O=C(O)c1ccc(OC2OC(CO)C(O)C(O)C2O)cc1 (stereo not given)
inactive: all assays above

COC(=O)C12C(=O)C(C)=C(O)C1(C)C(C)=CC1C3(CO)CCC(O)C(C)(C)C3CCC12C (stereo not given)
inactive: all assays above

C=C1CCC2C(C)(C(=O)OC)CCCC2(C)C1CCC(C)CC(=O)O (stereo not given)
inactive: all assays above

CCCCOC(=O)NC(=O)C1c2ccccc2Oc2ccccc21
inactive: all assays above

CNC12CC3C[C@@](C)(C1)C[C@](C)(C3)C2
inactive: all assays above
